Holding throughout (conditions): 25 µM; exposure: 24-48 hpf
In test [1] the test system is Danio rerio Tg(wt1b:EGFP) embryo, pronephros. Nature of the test: glomerular separation, fold change vs DMSO control; higher = glomeruli further apart (abnormal). The procedure, abridged: (§1)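 Every feature is expressed as a fold change relative to the averaged DMSO-treated embryos of the same day. The exposure ran from 24 to 48 hpf at 28.5°C, with dechorionated Tg(wt1b:EGFP) zebrafish embryos in HEPES-buffered E3 containing 0.003% PTU, 0.5% DMSO and 25 μM compound. Dorsal pronephros images taken in agarose-filled 96-well plates were reduced to maximum projections, on which 16 reference points were set by hand in Fiji for a macro to compute distances and angles. Values more than 2 SD from the feature mean were not used.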

Test [2] shares this test system. As to the kind of experiment: glomerular width (mean of left and right), fold change vs DMSO control; higher = wider glomerulus. Put shortly:
as §1

Test [3] shares this test system. As to the kind of experiment: fraction of imaged embryos annotated as normal kidney; higher = less nephrotoxic; extreme values may be limits of the assay. Put shortly:
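Tricaine-anaesthetised Tg(wt1b:EGFP) zebrafish larvae were oriented dorsally in agarose-filled 96-well plates, and their pronephroi were recorded by widefield fluorescence at 470 nm in 10 z-slices. Before this, the dechorionated embryos had been exposed in 12-well plates to 25 μM compound in 0.5% DMSO and 5 mM HEPES-buffered E3 with 0.003% PTU, from 24 to 48 hpf at 28.5°C. Maximum projections were annotated manually for each embryo, and the read-out is the fraction per treatment classed as normal kidney.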

The test system is the same in test [4]. Nature of the test: pronephric angle neck segment to proximal convoluted tubule (mean of left and right), fold change vs DMSO control; higher = larger pronephric angle. Put shortly:
as §1

Where a name gives a salt, the structure may show the parent alone. ± gives the standard deviation or the standard deviation of the averaged measurements.

`Clc1ccc(C(Cn2ccnc2)OCc2csc3c(Cl)cccc23)c(Cl)c1` (stereo not drawn) [Sertaconazole nitrate]: in test [1], the glomerular separation stood at 3.82 ± 1.8. Moreover, the glomerular width in test [2] stood at 0.727 ± 0.039. For the same compound, in test [3], the “fraction of imaged embryos annotated as normal kidney” value (“fraction of imaged embryos annotated” below) came out at 0. In addition, the “pronephric angle neck segment” value in test [4] came to 1.56 ± 0.052.

Consider `NC(=O)c1cnccn1` [Pyrazinamide], for which the glomerular separation in test [1] was found to be 0.862 ± 0.21. Besides, the glomerular width in test [2] stood at 1.04 ± 0.034. Further, in test [3], the “fraction of imaged embryos annotated” value is 0.667. Moreover, the “pronephric angle neck segment” value in test [4] turned out to be 0.9361 ± 0.0033.

`Nc1ccc(S(=O)(=O)Nc2cnc3ccccc3n2)cc1` [Sulfaquinoxaline sodium salt] showed a glomerular separation in test [1] of 0.886 ± 0.3. The compound also registered a glomerular width in test [2] of 0.97 ± 0.033. Further, the “fraction of imaged embryos annotated” value in test [3] was determined as 1. For the same compound, the “pronephric angle neck segment” value in test [4] worked out at 1.09 ± 0.012.

On to `N=C(N)NC(=N)NCCc1ccccc1` [Phenformin hydrochloride], for which the glomerular separation in test [1] came out at 0.95 ± 0.25. For the same compound, the glomerular width in test [2] was 0.978 ± 0.021. Also, in test [3], the “fraction of imaged embryos annotated” value was determined as 0.917. In addition, the “pronephric angle neck segment” value in test [4] turned out to be 0.956 ± 0.029.

Compound `CCCN(CCC)S(=O)(=O)c1ccc(C(=O)O)cc1` [Probenecid] gave a glomerular separation in test [1] of 1.41 ± 0.61. Besides, the glomerular width in test [2] was determined as 0.907 ± 0.091. For the same compound, in test [3], the “fraction of imaged embryos annotated” value amounted to 0.833. For the same compound, the “pronephric angle neck segment” value in test [4] was determined as 0.915 ± 0.028.

The compound `CC(C)(O)c1ccccc1CC[C@@H](SCC1(CC(=O)O)CC1)c1cccc(/C=C/c2ccc3ccc(Cl)cc3n2)c1` [Montelukast] showed a glomerular separation in test [1] of 0.861 ± 0.26. Besides, in test [2], the glomerular width is 0.925 ± 0.047. In test [3], the “fraction of imaged embryos annotated” value came to 0.833. Moreover, the “pronephric angle neck segment” value in test [4] stood at 1.04 ± 0.026.

For the compound `CN(C)CCCSC(=N)N` [Dimaprit dihydrochloride], the glomerular separation in test [1] turned out to be 0.745 ± 0.36. This compound also gave a glomerular width in test [2] of 1.05 ± 0.052. Moreover, in test [3], the “fraction of imaged embryos annotated” value is 0.75. For the same compound, the “pronephric angle neck segment” value in test [4] stood at 1 ± 0.022.

In test [1], `Cn1c(=O)c2c(ncn2CC2OCCO2)n(C)c1=O` [Doxofylline] registered a glomerular separation of 1.55 ± 0.87. Also, the glomerular width in test [2] came out at 0.971 ± 0.021. The “fraction of imaged embryos annotated” value in test [3] is 0.917. The “pronephric angle neck segment” value in test [4] turned out to be 1.03 ± 0.03.

In test [1], `Oc1ccc(C2CNCCc3c2cc(O)c(O)c3Cl)cc1` (stereo not drawn) [Fenoldopam] had a glomerular separation of 0.757 ± 0.32. In test [2], the glomerular width is 1.01 ± 0.038. In addition, the “fraction of imaged embryos annotated” value in test [3] stood at 0.917. Also, in test [4], the “pronephric angle neck segment” value is 0.979 ± 0.053.

With `CCCCOC(=O)c1ccc(O)cc1` [Butylparaben], the glomerular separation in test [1] came to 1.67 ± 0.4. This compound yielded a glomerular width in test [2] of 0.994 ± 0.022. In addition, the “fraction of imaged embryos annotated” value in test [3] was determined as 0.5. In addition, in test [4], the “pronephric angle neck segment” value was determined as 1.11 ± 0.038.

`Cc1ccc(O)c([C@H](CCN(C(C)C)C(C)C)c2ccccc2)c1` [Tolterodine tartrate] gave a glomerular separation in test [1] of 1.13 ± 0.42. This compound displayed a glomerular width in test [2] of 1.06 ± 0.022. Besides, the “fraction of imaged embryos annotated” value in test [3] was determined as 0.818. The “pronephric angle neck segment” value in test [4] came to 0.986 ± 0.044.

On to `COc1cc(NC(C)CCCN)c2ncccc2c1` (stereo not drawn) [Primaquine diphosphate], for which the glomerular separation in test [1] is 1.04 ± 0.21. Moreover, in test [2], the glomerular width was 1.04 ± 0.079. The “fraction of imaged embryos annotated” value in test [3] worked out at 1. Further, the “pronephric angle neck segment” value in test [4] was 1.01 ± 0.074.

In turn, `CCN(CC)C(=S)SSC(=S)N(CC)CC` [Disulfiram] showed a glomerular separation in test [1] of 3.4 ± 1.9. The same compound registered a glomerular width in test [2] of 0.458 ± 0.05. For the same compound, the “fraction of imaged embryos annotated” value in test [3] turned out to be 0. Further, the “pronephric angle neck segment” value in test [4] worked out at 1.7 ± 0.043.

As for `O=C1CC2(CCCC2)CC(=O)N1CCCCN1CCN(c2ncccn2)CC1` [Buspirone hydrochloride], in test [1], the glomerular separation came to 0.901 ± 0.35. In addition, the glomerular width in test [2] came to 1.02 ± 0.022. Moreover, the “fraction of imaged embryos annotated” value in test [3] was determined as 0.75. Besides, in test [4], the “pronephric angle neck segment” value worked out at 1.01 ± 0.034.

For `Cc1cccc(C)c1NC(=O)CN1CCN(CCCC(c2ccc(F)cc2)c2ccc(F)cc2)CC1` [Lidoflazine], in test [1], the glomerular separation came to 3 ± 1.2. Also, the glomerular width in test [2] stood at 0.667 ± 0.014. The “fraction of imaged embryos annotated” value in test [3] came out at 0.167. In test [4], the “pronephric angle neck segment” value worked out at 0.988 ± 0.13.

Take `C=C1c2c(Cl)ccc(O)c2C(=O)C2=C(O)[C@]3(O)C(=O)C(C(N)=O)=C(O)[C@@H](N(C)C)[C@@H]3[C@@H](O)[C@H]12.O=C(O)c1cc(S(=O)(=O)O)ccc1O` [Meclocycline sulfosalicylate]: the glomerular separation in test [1] was found to be 1.02 ± 0.24. In test [2], this compound displayed a glomerular width of 1.09 ± 0.091. Also, the “fraction of imaged embryos annotated” value in test [3] is 0.917. Besides, the “pronephric angle neck segment” value in test [4] worked out at 0.9562 ± 0.0078.

In the case of `O=C(O)Cc1ccc(-c2ccccc2)cc1` [Felbinac], the glomerular separation in test [1] was 4.74 ± 1.6. The glomerular width in test [2] was determined as 0.627 ± 0.0096. Also, the “fraction of imaged embryos annotated” value in test [3] turned out to be 0. Also, the “pronephric angle neck segment” value in test [4] was determined as 1.73 ± 0.04.

Consider `CN(C)c1cc(NC(=O)CNC(C)(C)C)c(O)c2c1C[C@H]1C[C@H]3[C@H](N(C)C)C(O)=C(C(N)=O)C(=O)[C@@]3(O)C(O)=C1C2=O` [Tigecycline], for which the glomerular separation in test [1] was found to be 0.759 ± 0.22. This compound returned a glomerular width in test [2] of 1.03 ± 0.045. Further, the “fraction of imaged embryos annotated” value in test [3] came out at 0.833. In addition, in test [4], the “pronephric angle neck segment” value was found to be 0.954 ± 0.02.

`CN[C@H]1CC[C@@H](c2ccc(Cl)c(Cl)c2)c2ccccc21` [Sertraline] returned a glomerular separation in test [1] of 0.914 ± 0.35. In test [2], the glomerular width came to 0.973 ± 0.035. Also, the “fraction of imaged embryos annotated” value in test [3] stood at 0.917. Besides, the “pronephric angle neck segment” value in test [4] was 0.969 ± 0.045.

As for `CN(C)CCOc1ccc(/C(=C(/CCCl)c2ccccc2)c2ccccc2)cc1` [Toremifene], in test [1], the glomerular separation was determined as 0.881 ± 0.39. For the same compound, the glomerular width in test [2] worked out at 0.904 ± 0.08. Also, the “fraction of imaged embryos annotated” value in test [3] worked out at 0.917. Moreover, the “pronephric angle neck segment” value in test [4] turned out to be 1.04 ± 0.018.

In turn, `CC[N+](CC)(CC)CCOc1cccc(OCC[N+](CC)(CC)CC)c1OCC[N+](CC)(CC)CC` [Gallamine triethiodide] displayed a glomerular separation in test [1] of 1.13 ± 0.48. Further, the glomerular width in test [2] is 1.03 ± 0.04. Further, the “fraction of imaged embryos annotated” value in test [3] was 0.833. For the same compound, the “pronephric angle neck segment” value in test [4] worked out at 0.998 ± 0.034.

Compound `CCCc1nn(C)c2c(=O)[nH]c(-c3cc(S(=O)(=O)N4CCN(C)CC4)ccc3OCC)nc12` [Sildenafil] came in with a glomerular separation in test [1] of 1.12 ± 0.37. The same compound registered a glomerular width in test [2] of 0.928 ± 0.045. In addition, in test [3], the “fraction of imaged embryos annotated” value amounted to 1. Further, the “pronephric angle neck segment” value in test [4] came out at 0.9607 ± 0.0012.

Consider `CC(C)(C(=O)O)c1ccc(C(O)CCCN2CCC(C(O)(c3ccccc3)c3ccccc3)CC2)cc1` (stereo not drawn) [Fexofenadine hydrochloride], for which the glomerular separation in test [1] was 0.859 ± 0.33. This compound also returned a glomerular width in test [2] of 1.12 ± 0.028. The “fraction of imaged embryos annotated” value in test [3] came to 0.833. Moreover, the “pronephric angle neck segment” value in test [4] came to 0.956 ± 0.033.

As to `CC(N)CCCC(C)(C)O` (stereo not drawn) [Heptaminol hydrochloride], in test [1], the glomerular separation is 1.19 ± 0.48. Besides, the glomerular width in test [2] came to 1 ± 0.044. Also, the “fraction of imaged embryos annotated” value in test [3] came out at 0.75. Further, the “pronephric angle neck segment” value in test [4] is 0.971 ± 0.023.

For `Cc1ccccc1C(OCCN(C)C)c1ccccc1` (stereo not drawn) [Orphenadrine hydrochloride], in test [1], the glomerular separation was determined as 0.79 ± 0.21. The glomerular width in test [2] stood at 1.04 ± 0.013. Further, in test [3], the “fraction of imaged embryos annotated” value was found to be 0.833. In addition, the “pronephric angle neck segment” value in test [4] was determined as 1 ± 0.015.

In the case of `C/C(=C(\CCOP(=O)(O)O)SC(=O)c1ccccc1)N(C=O)Cc1cnc(C)nc1N` [Benfotiamine], the glomerular separation in test [1] was determined as 1.54 ± 0.89. This compound also gave a glomerular width in test [2] of 0.995 ± 0.021. Further, in test [3], the “fraction of imaged embryos annotated” value stood at 0.75. Further, the “pronephric angle neck segment” value in test [4] came to 0.949 ± 0.013.

As for `c1ccc(CC2=NCCN2)cc1` [Tolazoline hydrochloride], the glomerular separation in test [1] is 0.955 ± 0.4. For the same compound, the glomerular width in test [2] is 1.03 ± 0.053. Also, the “fraction of imaged embryos annotated” value in test [3] was found to be 0.667. Moreover, the “pronephric angle neck segment” value in test [4] was determined as 0.949 ± 0.013.

Values taken from the supplement of paper PMC7366291.
